We go through 85 sequences from PubChem BioAssay AID1159506 (National Center for Advancing Translational Sciences (NCATS), 2015).

Over roughly 59,000 sequences, the read-out has its median near -0.00055; the lowest 2% begin near -2. The full list was thinned out, with the lowest values kept by preference.

The experiment is described as follows: Identification of proteins required for the processing of the EWS-FLI1 nascent transcript.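 Further: robust z of luciferase light less the median z of siRNAs with the same seed.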 To be noted: TC32 Ewing sarcoma NR0B1-luc vs CMV-luc (EWS-FLI1 target promoter against control promoter), 48 h; screened at 20 nM (by protocol). On the procedure:
Ewing sarcoma (ES) cells depend on the EWS-FLI1 fusion transcription factor for cell survival. Using an assay of EWS-FLI1 activity and genome-wide siRNA screening we have identified proteins required for the processing of the EWS-FLI1 nascent transcript. Parallel genome-wide siRNA-mediated RNAi screens were conducted in Ewing sarcoma TC32 cell lines expressing a luciferase (luc) reporter protein driven by either the promoter of the EWS-FLI1 target gene NR0B1 (TC32-NR0B1-luc) or the CMV promoter (TC32-CMV-luc). Luciferase activity was assessed 48 hours post siRNA-transfection.
Twenty microl of serum-free media containing Lipofectamine RNAiMax (0.05 microl) was added to wells containing siRNA (0.8 pmol). Lipid and siRNA were allowed to complex for 45 min at ambient temperature before addition of 600 cells in RPMI-1640, 20% FBS to yield final transfection mixtures containing 20 nM siRNA in RPMI-1640, 10% FBS. Luciferase expression was measured using OneGlo (Promega, Madison, WI). The genome-wide screening campaign was conducted using Ambion's human genome library version 4.1 (Ambion, Austin TX). This library targets approximately 21000 human genes, three siRNAs per gene. Each siRNA is arrayed in an individual well of a 384-well plate. Parallel transfections were conducted in TC32-NR0B1-luc and TC32-CMV-luc cell lines and luciferase expression (OneGlo, Promega) was assayed 48 h later on a PerkinElmer Envision 2104 Multilabel plate reader (PerkinElmer, Waltham, MA). Qiagen's AllStars Negative control was incorporated on all screening plates for normalization (16 wells per plate). Qiagen, Germantown, MDsiGL4 was incorporated as a positive transfection control (16 wells per plate) on all plates. […] The raw luciferase data for the NR0B1- and CMV-luc screens were normalized and z-score-MAD transformed using standard methods (Chung et al., 2008). The miRNA-like seed sequence of every siRNA was determined and the median z-score for all siRNA sequences with the same seed sequence was calculated. This z-score was subtracted from the z-score associated with each siRNA with that seed sequence to generate a seed-adjusted z-score value (Z) that was used when the results for the three siRNAs corresponding to each gene were compared (Marine et al., 2012)
In the case of UUUCGGAUGAGCACGCAGC against APRT, the seed-corrected z-score amounted to -0.0241.

Sequence AAACGGUCCAGGUAAUUCA against CCND2 had a seed-corrected z-score of -1.57.

Regarding AUGUCCUUAAAUUCACUCU against GJB2, the seed-corrected z-score is -2.43.

In turn, AACAUAAGAGAGACAAUGC against SYVN1 had a seed-corrected z-score of 0.102.

As to UUAGGGAAAGGUCCUCCUU against ELK1P1, the seed-corrected z-score came to 0.104.

UGAUAUAUGAAUUGGAGUC against CDKN3 displayed a seed-corrected z-score of -0.146.

Turning to AUGACUUUAGGUCGCAUCG against FBXL12, the seed-corrected z-score was -13.4.

Sequence UCUAUGUUGACAACCUCUC against DSPP displayed a seed-corrected z-score of 2.05.

On to UUAUAAUCUACAUGCUUUC against MRPS18C, for which the seed-corrected z-score came out at 0.39.

Consider UUCUGCAAGCUCACUGUCC against TTC7A, for which the seed-corrected z-score was determined as -0.896.

The sequence UCUACUAUCGGCUUAUAGC against 11-Sep had a seed-corrected z-score of -0.114.

Sequence UUCGUUAUCAAUGCAGUAG against TUBB4B gave a seed-corrected z-score of -1.5.

Sequence UUGGUAUCAAGGUCUACAC against DENND4B returned a seed-corrected z-score of -0.319.

For UUCAUCACCAGCUCUUUCC against CLEC4F, the seed-corrected z-score was -0.0692.

Regarding UCUAAUUCUGCGGCUUUUC against SCAMP1, the seed-corrected z-score was found to be -0.0112.

On to UUUAGCAACAGGUACAUUC against APBB1, for which the seed-corrected z-score came out at -0.4.

For the sequence UACCCAUCAAAGCAAUCGC against LTBP1, the seed-corrected z-score was -0.403.

For the sequence UAGUUGUCCUGGUCGGAGC against LY6E, the seed-corrected z-score is -2.61.

As for UGAGGGUUUAGCAUCAAGC against PCGF1, the seed-corrected z-score is -1.47.

In turn, AGUUAUAUCAGUCGUGAUC against FERMT2 returned a seed-corrected z-score of 0.187.

In turn, UUUGUUUCUACCAUUCCCA against PPIL1 showed a seed-corrected z-score of -2.34.

Sequence UGAAUGCUGAGAACUGUGC against PAPPA2 returned a seed-corrected z-score of -0.138.

Regarding UGAGUAGAUGAUCUUGUCG against GNA11, the seed-corrected z-score was 0.913.

In the case of UAGUGCUUAUCCUAGAAUC against KLK8, the seed-corrected z-score is 0.915.

Sequence ACAUAUAGUAUCAUUAUGG against SLC35D2 showed a seed-corrected z-score of 0.0309.

Turning to UUACGUAAUCCAGGGAUCG against LANCL2, the seed-corrected z-score was determined as -1.2.

For the sequence UUUCUGGUAAAACUCCUCA against HS1BP3, the seed-corrected z-score came to 0.892.

Turning to UGAGGACAUCGAAGAGGCC against HTR6, the seed-corrected z-score is 1.21.

As for UCUGGAGUGUUUGGGCUGC against CICP18, the seed-corrected z-score is -3.73.

In the case of UUUGUUCUGGAUGCCCUGC against WARSP1, the seed-corrected z-score was 0.407.

Consider UUUCCUUCCAACUCUGCGC against ZNF835, for which the seed-corrected z-score is -1.63.

Sequence UCAAUGAGAGUGCACAUCC against COPA returned a seed-corrected z-score of -3.73.

Turning to UGAAAGCGCAGAUCUGUCU against HIST1H3G, the seed-corrected z-score is -0.148.

The sequence UAUGUUGGUGCUCAUACUC against MED11 yielded a seed-corrected z-score of 0.678.

In the case of UUUCUGUAGGCUUUUCUGG against DPCR1, the seed-corrected z-score amounted to -0.53.

As for UCUAGGCUCAGGAAGUUCU against AP5S1, the seed-corrected z-score was -1.09.

AAAGUGCCCAAAACGAUGG against ATP2B3: the seed-corrected z-score was 0.438.

UCCCGUAAAACAGAGACAC against OR2C3 gave a seed-corrected z-score of -0.66.

With UUACAUCCAAUUGUAAAGG against C5orf22, the seed-corrected z-score was -2.74.

As to UUCCGGAACAUGAAGUGCC against DYRK1B, the seed-corrected z-score was -0.257.

AUAGUGUCGAUAAAAACCU against CHRNA1 gave a seed-corrected z-score of 0.527.

Sequence UCUUUGACAAGGACCCUUC against G2E3 displayed a seed-corrected z-score of 1.23.

In turn, UUGUGAACUGAUUACACUG against CCDC66 came in with a seed-corrected z-score of 0.423.

UAUAGCGAAGGGACAAACC against LRRTM3 returned a seed-corrected z-score of 0.0787.

For the sequence UAUGGGUUUGUUAAAAGGC against FUT6, the seed-corrected z-score was -0.26.

As for UUCCUAGAAACCCAGACUG against SPATA31E1, the seed-corrected z-score is -3.97.

Consider UUACUAACAUCUUCUCGUC against PKN2, for which the seed-corrected z-score amounted to 0.115.

Regarding UCUGGUUCUUGUGCUCUUC against INO80B, the seed-corrected z-score is -2.05.

The sequence AAACUAUACACGGUCGUCC against RFESD displayed a seed-corrected z-score of -0.265.

The sequence UAGAGGCACCGAGUCAACG against DBF4B had a seed-corrected z-score of 0.153.

As for UUGGGCUUCUUCCUAAUGC against SLC16A3, the seed-corrected z-score is -0.147.

On to AUAGAAAACACCAAGAUUA against TMEM63A, for which the seed-corrected z-score is 0.279.

UUCCUCAUGAUUGUCCUCA against GABARAPL1 returned a seed-corrected z-score of -0.0836.

The sequence UCUGAGUUUUGAGCUGUCC against MST1R displayed a seed-corrected z-score of -0.112.

For UCAGCAAAAACAUCUCACU against OR4Q3, the seed-corrected z-score is 0.873.

Sequence AUUCGUAUGGUUCAUGUCC against PRPF8 had a seed-corrected z-score of -2.88.

For the sequence AUCUGUAUUCUCACUAUAG against TTC23, the seed-corrected z-score worked out at -1.15.

The sequence UAUAUAUCGUGCUUGAUAC against RIPK2 displayed a seed-corrected z-score of 0.0696.

With UUGCUUAUGAGCUUGAUGG against MAST1, the seed-corrected z-score was -2.39.

Take UAAAUUUGUCGAGUUGCUC against CFAP99: the seed-corrected z-score is 0.485.

Sequence UGGAGUAAGAGCUAUACGC against CYTIP returned a seed-corrected z-score of -0.125.

In the case of UAGGCUUAGAGGUCCCAGC against LACRT, the seed-corrected z-score is 2.39.

Consider UGGUCUAAGGCUUUGAUGC against KLK2, for which the seed-corrected z-score was -0.348.

For the sequence AAAGAAGUAGAGGUAGGAC against OR6T1, the seed-corrected z-score is 0.724.

With UCCUGCUUCAGUAAAUCUC against MRPL24, the seed-corrected z-score is -2.37.

In the case of UUCGCUUCCAGUUCACCUC against MBOAT1, the seed-corrected z-score was 0.704.

Consider AUAGUACACGAUGAACUCG against RAMP3, for which the seed-corrected z-score was -0.177.

In the case of UUACUAGUAAUGGACCCGC against YTHDF2, the seed-corrected z-score was 1.05.

Sequence AAAGCCCAAAUAUAGUUCC against NEUROD4 registered a seed-corrected z-score of 0.947.

The sequence AUGUUUGACAUUGUCCACG against KPNA2 showed a seed-corrected z-score of -2.38.

Turning to UUUAGCUCUGGAACAAUGC against SLC38A1, the seed-corrected z-score is 0.0432.

UUAGCAACCACGGACACUG against ACR gave a seed-corrected z-score of 0.604.

UACAGCUCCGAAAAACUCC against SIPA1 gave a seed-corrected z-score of -1.18.

With AUCCCUUCAAUGGCCAUCC against ECHDC2, the seed-corrected z-score amounted to -0.995.

In turn, UAAGUUGCGAGCGUAGUGG against GAL3ST4 displayed a seed-corrected z-score of -3.11.

UUCUUGAAAAGGCAACAGU against POC1A gave a seed-corrected z-score of 0.91.

On to UUAACUUUCUCGAUAGAAC against SLC45A2, for which the seed-corrected z-score was 0.853.

Turning to AUAGGUUCCUCUAUAUGUG against ZNF396, the seed-corrected z-score amounted to 1.53.

The sequence UACUGAACUCCAUCUGACU against C1orf198 returned a seed-corrected z-score of 1.54.

For the sequence UUGCAUUUUAUCACAGUAG against LY96, the seed-corrected z-score amounted to -0.122.

The sequence UGUAUAGAAAAAUUCACGC against CRY1 showed a seed-corrected z-score of 0.235.

The sequence UUCCAGUUGAGUGGUGUCC against SLA2 had a seed-corrected z-score of -2.67.

On to UGGGUGAUAAGAAAAACAG against CD40LG, for which the seed-corrected z-score is -0.837.

AAGGUUUUCCGAGUAACUC against LYZL6 came in with a seed-corrected z-score of 1.38.

For the sequence AAUACAAUAGCAUAUACUC against RBBP9, the seed-corrected z-score is 0.306.
